Screening results as filed in PubChem BioAssay.
An excerpt weighted towards active compounds, which were near 2.9% of everything screened.
PAFAH2 inh – inhibitors of human PAFAH2 | Q99487 | recombinant PAFAH2, FP-rhodamine activity probe, fluorescence polarization | inhibition, % at 3.39 µM | 0.99% of 340,000 active | AID 492956;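 active means inhibition above the mean over all tested compounds plus 3 SD, cut at about 30% in these data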;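 further: inhibitors block probe labeling of enzyme so polarization drops; 0% = enzyme with DMSO and 100% = wells lacking PAFAH2 protein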
rCAG RNA binder – molecules binding r(CAG) RNA repeats; r(CAG) RNA repeat, TO-PRO-1 dye displacement fluorescence; inhibition, % at 3 µM; 1.3% of 370,000 active; AID 651821;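 active means inhibition above the plate cutoff, the mean of all test compounds on that plate plus 3 SD, cut at about 35% in these data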;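 further: 0% = DMSO alone and 100% = 100 µM mitoxantrone as full dye displacement; higher means more dye released from RNA so lower well fluorescence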
PAFAH1B2 FP inh – PAFAH1B2 (human) inhibition; P68402; recombinant PAFAH1B2, FP-rhodamine activity probe, fluorescence polarization; inhibition, % at 3.39 µM; 1.2% of 340,000 active; AID 492953;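 active means inhibition above the mean of all tested compounds plus 3 SD, cut at about 24% in these data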;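 further: 0% = enzyme with DMSO and 100% = wells lacking PAFAH1B2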
Target sequence (P68402 whole entry, looked up): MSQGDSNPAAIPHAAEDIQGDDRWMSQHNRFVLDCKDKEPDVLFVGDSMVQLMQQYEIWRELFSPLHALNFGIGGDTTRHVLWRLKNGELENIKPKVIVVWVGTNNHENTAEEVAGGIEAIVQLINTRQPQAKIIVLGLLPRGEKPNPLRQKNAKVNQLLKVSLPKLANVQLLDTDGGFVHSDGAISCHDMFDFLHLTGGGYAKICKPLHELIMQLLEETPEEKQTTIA
PAFAH1B3 inh – inhibitors of human PAFAH1B3. AID 492972. 0.28% of 340,000 active. inhibition, % at 3.39 µM. recombinant PAFAH1B3, FP-rhodamine probe, fluorescence polarization. Q15102;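 active means inhibition above the screen-wide average of all tested compounds plus 3 SD, cut at about 25% in these data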;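 further: 0% = enzyme with DMSO only and 100% = wells lacking PAFAH1B3 protein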
Target sequence (Q15102 whole entry, looked up): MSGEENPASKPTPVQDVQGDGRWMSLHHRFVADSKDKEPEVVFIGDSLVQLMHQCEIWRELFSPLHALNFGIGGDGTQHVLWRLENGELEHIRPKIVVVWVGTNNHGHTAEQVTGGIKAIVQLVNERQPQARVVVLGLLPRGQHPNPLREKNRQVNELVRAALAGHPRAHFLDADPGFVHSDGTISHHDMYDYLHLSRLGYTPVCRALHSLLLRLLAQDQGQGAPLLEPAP
ZTA counter – blocks Epstein-Barr virus ZTA, an EBNA-1 counter-screen. AID 2234. inhibition, % at 11 µM. 0.15% of 320,000 active. ZTA-DNA binding, fluorescence polarization. P03206; in the data active means inhibition above about 33%
Target sequence (P03206 whole entry, looked up): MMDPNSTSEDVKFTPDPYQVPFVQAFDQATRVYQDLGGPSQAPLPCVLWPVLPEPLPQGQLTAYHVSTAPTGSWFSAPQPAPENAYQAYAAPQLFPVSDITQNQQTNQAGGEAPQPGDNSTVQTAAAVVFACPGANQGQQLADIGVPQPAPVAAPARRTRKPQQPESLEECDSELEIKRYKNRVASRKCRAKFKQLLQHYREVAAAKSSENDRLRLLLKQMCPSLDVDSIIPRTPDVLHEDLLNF
EBNA-1 inhibitor – blocks EBNA-1 binding to DNA; AID 1950; EBNA-1 DNA binding, fluorescence polarization; 0.34% of 300,000 active; inhibition, % at 14.8 µM; in the data active means inhibition above about 28%
rCAG binder conf – r(CAG) RNA repeat binding, confirmation | shares compounds with rCAG RNA binder | TO-PRO-1 dye displacement fluorescence | inhibition, % at 3 µM | 70% of 4,300 active | AID 652065;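 active means inhibition above a per-plate cutoff, the mean inhibition of sample wells plus 3 SD, cut at about 35% in these data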;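 further: loss of TO-PRO-1 fluorescence as compound displaces dye from 1x1 AA loop RNA; 0% = DMSO only wells and 100% = 100 µM mitoxantrone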
DNA CAG counter – DNA CAG dye complex inhibition counter-screen; d(CAG) DNA oligo TO-PRO-1 dye displacement, fluorescence; shares compounds with rCAG RNA binder; 94% of 4,300 active; inhibition, % at 3 µM;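 active means inhibition above its plate's cutoff, the mean test-well inhibition plus 3 SD, cut at about 4.8% in these data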;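 further: 0% = DNA dye mix with DMSO and 100% = 100 µM mitoxantrone; hits displace the dye from DNA and so lower well fluorescence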
dCAG dye DR – counter-screen for rCAG binders: inhibitors of DNA CAG TO-PRO-1 complex; shares compounds with rCAG RNA binder; DNA CAG/GTC duplex TO-PRO-1 dye displacement fluorescence; IC50, µM; 20% of 250 active; AID 686960; in the data active means IC50 below about 10 µM
Active calls of the source: *; . = not tested or not shown.

SMILES	PAFAH2 inh	rCAG RNA binder	PAFAH1B2 FP inh	PAFAH1B3 inh	ZTA counter	EBNA-1 inhibitor	rCAG binder conf	DNA CAG counter	others
CSc1nnc(N2C(=O)C(O)=C(C(=O)c3ccc(C)o3)C2c2ccc(C)cc2)s1 (stereo not drawn)	6.2	39.0*	0.5	-2.2	3.2	3.1	32.2	5.6*
CS(=O)(=O)N[C@@H]1C[C@@H]2O[C@@H](CO)CC[C@@H]2O[C@@H]1CCc1ccc(/C=C/c2ccccc2)cc1	.	8.5	.	.	.	.	.	.
CC(C)(C)OC(=O)NCc1ccccc1/C=C/S(=O)(=O)NCc1ccc(F)cc1	.	1.1	.	.	.	.	.	.
Cc1ccc(CN2CCCC(C(=O)N3CCCC3)C2)cc1 (stereo not drawn)	-2.2	-0.8	1.5	6.3	-9.5	0.9	.	.
COC[C@@H]1CCCN1c1cccc2c1S(=O)(=O)N(C1CC1)CC[C@@H](C)O2	.	11.4	.	.	.	.	.	.
CN(CC(=O)Nc1ccccc1C(F)(F)F)C(=O)c1cc(-c2cccs2)nn1-c1ccccc1	-2.9	-3.1	2.9	9.5	17.2	4.4	.	.
CCOc1ccc(C(=O)OCC(=O)NCCNC(=O)COC(=O)c2ccc(OCC)cc2)cc1	-1.7	-4.6	-0.8	4.8	14.4	5.6	.	.
Cc1ccc(S(=O)(=O)NN2C(=O)/C(=C/c3cccs3)SC2=S)cc1	3.3	62.5*	7.7	3.1	15.1	0.3	55.0*	21.6*
Cc1nn(-c2ccccc2)c(Cl)c1/C=N/Nc1ccc(S(=O)(=O)Nc2ccccc2C(=O)O)cc1[N+](=O)[O-]	26.3	52.2*	13.4	10.3	15.8	15.1	91.8*	64.7*
CCC(CC)C(C(=O)NCc1ccccc1)N1CCN(C(=O)C2CCCO2)CC1 (stereo not drawn)	.	1.5	.	.	.	.	.	.
Cc1cc(NC(=O)CSCc2ccccc2)no1	9.4	6.0	2.2	1.8	-7.3	0.9	.	.
N#Cc1ccccc1NCCCN1CCC(C(O)(c2ccccc2)c2ccccc2)CC1	.	2.5	.	.	.	.	.	.
Cc1cc(=O)[nH]c(SCC(=O)Nc2nc3ccccc3s2)n1	8.2	7.1	0.2	5.0	-19.9	-2.6	.	.
Cc1c(CCC(=O)N2CCC[C@H]2C(=O)O)c(=O)oc2c(C)c3oc4c(c3cc12)CCCC4	8.0	37.6*	4.8	4.7	9.5	-11.3	58.1*	18.6*	dCAG dye DR=>29.9
CCc1nnc(NS(=O)(=O)c2ccc(NC(=S)NC(=O)c3ccc(OC)c(OC)c3)cc2)s1	4.2	67.6*	-3.8	-6.4	16.3	1.5	68.2*	32.4*
O=c1cc(-c2ccccc2)nc(SCc2ccccc2)[nH]1	10.5	1.4	2.9	4.1	9.7	-6.0	.	.
Cc1ccc(S(=O)(=O)N2[C@@H](c3ccc(C(C)(C)C)cc3)C(C(=O)O)=CC[C@H]2c2ccc3c(c2)OCO3)cc1	10.0	82.6*	92.3*	4.2	.	.	81.7*	46.4*
CC(=O)Nc1ccc(/C=C/c2ccc3cccc([N+](=O)[O-])c3n2)cc1	-3.9	20.4	3.0	7.7	1.1	0.5	.	.
COC(=O)[C@]12C[C@H](CC(=O)N3CCC(c4ccccc4)CC3)C(=O)N(Cc3ccc(Cl)cc3Cl)C1=C[C@H](C(C)C)O[C@@H]2C1CC1	.	5.4	.	.	.	.	.	.
COc1cc(NC(=O)CSc2ncnc3sc4c(c23)CCCC4)c(C(=O)O)cc1OC	20.7	67.2*	5.8	10.0	7.4	8.2	52.5*	17.4*
Cc1sc(NC(=O)C2CCCCC2C(=O)O)c(C(N)=O)c1-c1ccc(C(C)C)cc1 (stereo not drawn)	2.5	37.4*	14.6	2.0	9.2	0.1	53.6*	16.2*
CCCCCCCCN1[C@@H](CC(=O)O)c2cc(C(F)(F)F)ccc2S1(=O)=O	6.9	40.0*	27.3*	9.6	5.2	-6.2	26.2	3.7
CCOC(=O)c1c(NC(=O)C2C3C=CC(C3)C2C(=O)O)sc2c1CCCC2 (stereo not drawn)	12.2	37.2*	9.7	-3.8	-8.1	-0.3	50.1*	10.6*	dCAG dye DR=>29.9
Cc1cc(=O)[nH]c(SCC(=O)Nc2nc(-c3ccccc3)cs2)n1	8.1	36.1*	4.2	8.0	0.7	-4.7	33.3	9.5*
C#CCOCCOCCOCCNc1nc(N2CCN(C(=O)[C@H]([C@@H](C)CC)n3cc([C@@H](N)CO)nn3)CC2)nc(N2CCN(C(=O)[C@H](CCCCN)n3cc([C@@H](N)CO)nn3)CC2)n1	10.4	4.6	2.0	10.2	.	.	.	.
SMILES	PAFAH2 inh	rCAG RNA binder	PAFAH1B2 FP inh	PAFAH1B3 inh	ZTA counter	EBNA-1 inhibitor	rCAG binder conf	DNA CAG counter	others
CCc1nnc(NS(=O)(=O)c2ccc(NC(=O)c3cc(Cl)ccc3Cl)cc2)s1	3.5	53.5*	3.4	13.1	-1.7	-0.8	35.8*	11.4*
CC1CCCC(C)N1C(=O)c1ccccc1 (stereo not drawn)	.	0.0	.	.	.	.	.	.
CCOC(=O)c1c(NC(=O)c2c(C(=O)O)cccc2[N+](=O)[O-])sc2c1CCCC2	6.0	47.2*	6.3	17.5	0.5	10.8	33.9	10.0*
Cc1ccccc1CN1CCCCC(NC(=O)c2cccc([N+](=O)[O-])c2)C1=O (stereo not drawn)	.	0.5	.	.	.	.	.	.
COC(=O)c1scc(S(=O)(=O)C(C)C)c1N/N=C(\C#N)C(=O)c1ccc(Cl)cc1	4.5	51.1*	11.1	12.4	-5.0	13.2	60.7*	22.6*
COc1ccc(CN(C)S(=O)(=O)c2nnc(NC(=O)c3ccccc3Br)s2)cc1	6.2	73.0*	8.3	3.1	22.8	8.9	52.3*	17.5*
CCNc1ccc(Br)cc(C(=O)/C=C/c2ccc3c(c2)OCO3)c1=O	35.7*	38.8*	4.2	8.6	6.4	11.6	35.9*	17.5*
O=C(CN1C(=O)/C(=C2/SC(=S)N(CCS(=O)(=O)O)C2=O)c2ccccc21)Nc1cccc(C(F)(F)F)c1	-5.9	91.5*	-2.2	2.8	.	.	93.8*	77.6*
COc1ccc(-c2nn(CCC(=O)O)cc2CCC(=O)O)cc1	-8.6	-0.5	-0.6	11.7	-23.1	1.4	.	.
CCCCc1ccc(S(=O)(=O)NC(=O)C2(C)CCN2C(=O)Cc2ccccc2)cc1 (stereo not drawn)	.	39.3*	.	.	.	.	29.5	4.8*
COP(=O)(CC(=O)C(Cc1ccccc1)NC(=O)OC(C)(C)C)OC (stereo not drawn)	.	1.5	.	.	.	.	.	.
Cc1noc(NS(=O)(=O)c2ccc(NC(=O)CCC3CCCCC3)cc2)c1C	12.8	45.3*	27.7*	12.3	0.4	-4.3	46.4*	8.6*	dCAG dye DR=>29.9
COc1ccc(N=Cc2c(O)n(-c3cccc(C)n3)c(=O)c3ccccc23)cc1	-3.0	-1.4	-3.1	3.9	-1.9	1.6	.	.
